The full list was thinned out, with hits kept by preference.
ROS inducer – inducers of reactive oxygen species in cancer cells. U2OS ROS induction, H2DCF-DA fluorescence. ROS induction (% of piperlongumine), % at 10 µM. 46,000 tested, 2% active. AID 624156; in the data active = ROS induction above about 79%, passing the limit was not always enough;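 note: 0% = DMSO vehicle median and 100% = reference compound median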
PD-1 reverse act – activators reversing PD-1 mediated T-cell inhibition; primary human CD4 T cells, PD-L1 beads, CellTiter-Glo 96 h; activation, % (no concentration beside the values); 29,000 tested, under 10 active; AID 2316; call rule not given here;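 note: 0% = median vehicle wells and 100% = positive control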
NOMO-1 viab – STK33 inhibitor candidate reducing NOMO-1 cell viability; AID 2330; inhibition, % (concentration not given with the values); 37,000 tested, 7.5% active; NOMO-1 AML viability, CellTiter-Glo luminescence, 72 h; in the data active = inhibition above about 80%
The depositor's hits bear a star; u = inconclusive; x = not tested or not shown.

SMILES	ROS inducer	PD-1 reverse act	NOMO-1 viab
O=C(NC1=C(C(=O)c2ccccc2)N(Cc2ccccc2)S(=O)(=O)c2ccccc21)c1ccccc1	24	x	x
CCOC(=O)C1C(=O)C=C(c2cccs2)CC1c1ccc(C)cc1 (centres undefined)	10	x	x
C[C@H](CO)N1C[C@H](C)[C@H](CN(C)C)Oc2c(NC(=O)CCCCCC(=O)Nc3ccccc3N)cccc2C1=O	-12	1	19
N#CCSc1nc2c(sc3ccccc32)c(=O)n1C1CCCCC1	157*	x	x
COC(=O)COc1ccc(NC(=O)c2ccc(NC(C)=O)cc2)cc1	60	-5	118*
C=C1C(=O)O[C@H]2[C@H]1[C@@H](OC(=O)/C(C)=C\C)C[C@]1(C)O[C@@H]1[C@H]1O[C@H]1C(=C)[C@H]2O	20	-25	121*
CCCCn1nnc2c(=O)oc3ccccc3c21	187*	x	x
O=C(NCCN1CCNC1=O)c1sc2ccccc2c1Cl	-18	x	x
COc1cccc2cc(-c3nnc(SCC(=O)Nc4cccc(Br)c4)n3C)oc12	2	-14	107*
CC(C)c1ccc(-c2csc3ncn(N)c(=O)c23)cc1	-12	x	x
C[C@H]1CN([C@@H](C)CO)C(=O)c2cc(NC(=O)Cc3ccccc3)ccc2O[C@H]1CN(C)Cc1ccc2c(c1)OCO2	0	-1	95*
Cc1ccc2c(c1)C(C)(C)C1(C)N(Cc3ccccc3)C(=O)CN21 (centres undefined)	21	2	9
COc1ccccc1OCCCSc1nc(-c2ccccc2)cc(=O)[nH]1	126*	1	8
CCCCN1C(=O)/C(=C/N(C(C)=O)c2ccccc2)SC1=S	8	x	x
COc1cccc(-n2c(=S)sc3c(=O)n(-c4ccccc4)c(SCC4OCCO4)nc32)c1	12	x	x
CC(=O)[C@@]1(O)CCC2C3CCC4=CC(=O)CC[C@]4(C)C3CC[C@@]21C (some centres undefined)	155*	x	34
C[C@@H]1CN([C@H](C)CO)C(=O)Cc2cc(NS(=O)(=O)c3ccc(F)cc3)ccc2O[C@H]1CN(C)Cc1ccc(C(=O)Nc2ccccc2N)cc1	-8	-3	u
C[C@H](CO)N1C[C@H](C)[C@@H](CN(C)CC2CC2)Oc2c(NC(=O)CCCCCC(=O)Nc3ccccc3N)cccc2C1=O	48	-1	121*
COc1c(-c2coc3cc4c(cc3c2=O)CC(O)C(C)(C)O4)ccc2c1C=CC(C)(C)O2 (centres undefined)	22	x	102*
O=C(CCCn1sc2ccccc2c1=O)NCCc1ccccc1	-6	x	x
CC(C)NC(=O)Nc1ccc2c(c1)CC(=O)N([C@H](C)CO)C[C@H](C)[C@H](CN(C)Cc1ccc(Oc3ccccc3)cc1)O2	15	-2	u
Cc1ccsc1/C=N/NC(=O)c1ccccn1	2	x	x
C[C@@H]1CCCCO[C@H](CN(C)S(=O)(=O)c2ccc(F)cc2)[C@@H](C)CN([C@H](C)CO)C(=O)c2cc(NS(=O)(=O)c3ccc(Cl)cc3)ccc2O1	38	x	67
O=C(Cc1ccc(NC2=NC3CS(=O)(=O)CC3S2)cc1)Nc1ccccc1 (centres undefined)	-15	x	x
COc1ccc(S(=O)(=O)N(C)C[C@H]2Oc3ccc(NC(=O)Nc4ccccc4)cc3CC(=O)N([C@H](C)CO)C[C@H]2C)cc1	18	0	7
SMILES	ROS inducer	PD-1 reverse act	NOMO-1 viab
O=C(Cn1nc(Cc2cccnc2)c2ccccc2c1=O)N1CCCC1	-15	x	x
C[C@H]1CN([C@@H](C)CO)C(=O)c2cccc(NC(=O)C3CC3)c2O[C@H]1CN(C)Cc1ccc(Oc2ccccc2)cc1	5	0	-2
CCOc1ccc(C(Nc2cccc(C)n2)c2ccc3ccc(C)nc3c2O)cc1 (centres undefined)	43	-13	106*
O=C1O[C@@H](c2ccccc2)[C@@H](c2ccccc2)N2[C@@H](c3ccccc3OCCO)[C@]3(C(=O)Nc4ccc(C#CC5(O)CCCCCC5)cc43)[C@@H](C(=O)Nc3nc4ccccc4s3)[C@H]12	4	x	x
COc1ccc(NC(=O)Nc2ccc3c(c2)CC(=O)N([C@@H](C)CO)C[C@H](C)[C@H](CN(C)S(=O)(=O)c2ccc(Cl)cc2)O3)cc1	18	0	112*
CCOC(=O)c1cc(C#N)c(Nc2ccccc2OC)nc1C(F)(F)F	34	4	23
Cc1noc(C)c1S(=O)(=O)Nc1ccc2c(c1)CC(=O)N([C@H](C)CO)C[C@@H](C)[C@H](CN(C)CC1CCCCC1)O2	109*	0	18
C[C@H]1CN([C@@H](C)CO)C(=O)c2cc(NC(=O)Nc3ccc4c(c3)OCO4)ccc2O[C@@H]1CN(C)Cc1ccc(C(F)(F)F)cc1	94*	2	11
CC(C(=O)Nc1cccc2cccnc12)N1C(=O)c2ccccc2C1=O (centres undefined)	-20	0	-4
COc1ccc(Cn2c(-c3nonc3NC(C)=O)nc3ccccc32)cc1	-11	-1	45
C[C@H]1CN([C@@H](C)CO)C(=O)Cc2cc(NC(=O)Nc3ccc(F)cc3)ccc2O[C@H]1CN(C)Cc1ccc(C(F)(F)F)cc1	-7	0	126*
CC(C)NC(=O)Nc1ccc2c(c1)CC(=O)N([C@H](C)CO)C[C@H](C)[C@H](CN(C)CC1CCCCC1)O2	2	x	35
O=C(c1ccc(C(=O)N2CCc3ccccc3C2)cc1)N1CCc2ccccc2C1	-2	x	x
CS(=O)(=O)N1CCN(CC(O)Cn2c3ccc(Cl)cc3c3cc(Cl)ccc32)CC1 (centres undefined)	x	x	20
CCOC(=O)CN1C(=O)S/C(=C/c2ccc3c(c2)n(C)c(=O)n3C)C1=O	0	x	x
C[C@@H]1CCCCO[C@H](CN(C)S(=O)(=O)c2ccc(F)cc2)[C@@H](C)CN([C@H](C)CO)C(=O)c2cc(NC(=O)Nc3ccc(F)cc3)ccc2O1	54	-2	43
Cc1ccc(S(=O)(=O)Nc2ccc3c(c2)C(=O)N([C@H](C)CO)C[C@H](C)[C@H](CN(C)Cc2ccc(-c4ccccc4)cc2)O3)cc1	13	3	47
CC(Oc1ccccc1)C(=O)NC1CCCC1 (centres undefined)	2	x	x
CCC1Oc2ccc(C)cc2N(CC(=O)NCCCN2CCN(c3ccccc3F)CC2)C1=O (centres undefined)	7	x	x
CC1CCC(NC(=O)CCC(=O)Nc2nc(-c3cc4ccccc4oc3=O)cs2)CC1 (centres undefined)	35	x	x
O=C(CSc1ccccc1)N1c2ccccc2Sc2ccccc21	-7	x	x
CN(C)S(=O)(=O)c1ccc(C(=O)NCCC23CC4CC(CC(C4)C2)C3)cc1	2	x	x
Cc1cc(C)c(C#N)c(SCc2ccccc2)n1	-7	x	x
COc1ccc(CN(C)C[C@H]2OCCCC[C@@H](C)Oc3ccc(NS(=O)(=O)c4ccc(C)cc4)cc3C(=O)N([C@H](C)CO)C[C@@H]2C)cc1	29	x	22
N#CC1=C(N)N(c2sc3c(c2C#N)CCCC3)C2=C(CCC2)C1(C(F)(F)F)C(F)(F)F	205*	x	x
CC(Cc1c[nH]c2ccccc12)NC(=O)c1ccco1 (centres undefined)	-5	x	x
C[C@H](CO)N1C[C@H](C)[C@H](CN(C)Cc2ccc3c(c2)OCO3)Oc2ccc(NC(=O)Nc3ccccc3)cc2C1=O	-3	0	94*
COc1ccccc1N1C(=O)S/C(=C\c2ccccc2)C1=O	19	x	x

Bioassay records: PubChem BioAssay, Broad Institute
